Assay [1] is described as follows: APR_HepG2_P-H2AX_72hr: Apredica 72-hour HepG2 Assay for H2AX Phosphorylation (AID 2282916).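 Further: phospho-histone H2A.x immunostain intensity per cell marking DNA damage.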 Conditions: imaging, actives raise or lower the signal. The essentials: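 HepG2; cpd 0.39–200 uM ×10 conc, duplicates; 0.5% DMSO; 72 hr. Fix 3.7% formaldehyde 30 min RT, 0.5% Triton X-100 10 min. Anti-phospho-H2A.x 1:200 + Hoechst 2 ug/mL, 60 min RT; ArrayScan imaging.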

The nature of assay [2]: APR_HepG2_MitoMembPot_72hr: Apredica 72-hour HepG2 Assay for Mitochondrial Membrane Potential (AID 2282917). The note with it: imaging, actives raise or lower the signal. The essentials:
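Membrane potential read by MitoTracker Red CMXRos (250 nM, 30 min, pre-fixation) fluorescence imaging of HepG2 after 72 hr exposure. Ten concentrations, 0.39–200 uM, duplicate wells, 0.5% DMSO; fitted in both directions against DMSO baseline.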

Assay [3] is described as follows: APR_HepG2_MicrotubuleCSK_72hr: Apredica 72-hour HepG2 Assay for Microtubule CSK Stabilty (AID 2282919). The note with it: HepG2 microtubule cytoskeleton, high-content imaging, actives raise or lower the signal. In a few lines: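 Read-out is tubulin fluorescence intensity from high-content imaging of HepG2 cells, with nuclei identified by Hoechst 33342. Treatment lasts 72 h at 0.39–200 uM, and curves are fitted bidirectionally against the DMSO negative control.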

Assay [4] is described as follows: APR_HepG2_P-H2AX_24hr: Apredica 24-hour HepG2 Assay for H2AX Phosphorylation (AID 2282920). The note with it: high-content imaging, actives raise or lower the signal. In a few lines: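 HepG2 human liver cells were exposed for 24 hr to compounds at 0.39–200 uM in duplicate, with 0.5% v/v DMSO final. Fixed cells were immunostained for phospho-histone H2A.x plus Hoechst 33342, imaged by HCS fluorescence, and fitted bidirectionally against DMSO.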

Assay [5] can be described thus: APR_HepG2_StressKinase_72hr: Apredica 72-hour HepG2 Assay for Stress Kinase (AID 2282921). The note with it: HepG2 stress kinase (phospho-c-Jun) imaging, actives raise or lower the signal. The essentials: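 Dose 0.39–200 uM (10 pts, duplicate), 0.5% DMSO; 72 h; fix 3.7% formaldehyde 30 min RT; Triton permeabilize; anti-phospho-c-Jun/Cy3 + Hoechst 60 min RT; image 20x; fit gain/loss vs DMSO.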

Assay [6] in a line: APR_HepG2_StressKinase_24hr: Apredica 24-hour HepG2 Assay for Stress Kinase (AID 2282922). Conditions: HepG2 stress kinase (phospho-c-Jun) imaging, actives raise or lower the signal. The essentials:
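HepG2, 24 hr dosing, 0.39–200 uM in duplicate, 0.5% DMSO; formaldehyde fix (3.7%), 0.5% Triton X-100; anti-phospho-c-Jun + Cy3 secondary, Hoechst counterstain; ArrayScan imaging; bidirectional curve fit vs DMSO baseline.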

The nature of assay [7]: APR_HepG2_MitoMass_72hr: Apredica 72-hour HepG2 Assay for Mitochondrial Mass (AID 2282924).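 Further: MitoTracker Red CMXRos stain intensity per cell imaged as mitochondrial mass.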 The note with it: high-content imaging, actives raise or lower the signal. In a few lines: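 HepG2, 72 hr cmpd, 10 conc 0.39–200 uM in dup, DMSO 0.5% v/v. MitoTracker Red CMXRos 250 nM 30 min pre-fix; formaldehyde 3.7% fix 30 min RT. HCS imaging, gain/loss fit vs DMSO.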
Assay [8] in a line: APR_HepG2_NuclearSize_72hr: Apredica 72-hour HepG2 Assay for Nuclear Size (AID 2282925). Conditions: high-content imaging, actives raise or lower the signal. The essentials: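 HepG2; cpd 0.39–200 uM, 10 conc, duplicate; 72 h; DMSO 0.5% v/v; fix 3.7% formaldehyde 30 min RT; Triton permeabilization; Hoechst 2 ug/mL; HCS imaging 20x; nuclear diameter; gain/loss fit vs DMSO.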
Assay [9] can be described thus: APR_HepG2_p53Act_72hr: Apredica 72-hour HepG2 Assay for p53 Activation (AID 2282923).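 Further: average cellular p53 protein immunofluorescence intensity in HepG2 cells.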 Conditions: high-content imaging, actives raise or lower the signal. In a few lines: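 10-pt conc. 0.39–200 uM, duplicate, 0.5% DMSO; 72 hr exposure; 3.7% formaldehyde fix, 0.5% Triton perm; sheep anti-p53/Cy5 + Hoechst; ArrayScan 20x, 6 images/well; gain/loss fit vs DMSO.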

Each structure is given as a SMILES string. The source made the active and inactive calls. How the source made its calls: active means hit-call score of the fitted dose curve at least 0.9, where 1 is the maximum; inactive means score below 0.9.

What is called AC50 is the concentration at which the activity in the assay is half-maximal.

With `Nc1nc(=S)c2[nH]cnc2[nH]1`, the AC50 in [1] was 30.5 µM (active). The call in [2], in [3], in assay [4], in assay [5], in [6] and in assay [7] was inactive. The outcome in assay [8] was inactive.

Regarding `O=C(NS(=O)(=O)/C=C/c1cccs1)c1ccc(F)cc1Br`, the molecule was classed as inactive in assay [1], in assay [2], in assay [3], in [4], in assay [5] and in assay [6]. For the same molecule, the molecule was classed as inactive in assay [7] and in [8].

With `Oc1ccccc1O`, the AC50 in assay [1] was 53.2 µM (active); in assay [4] it was 67.9 µM (active). Further, the molecule was classed as inactive in assay [5], in assay [6], in assay [9] and in assay [8].

As to `COC(=O)CCC(=O)OC`, the result in [1], in assay [2], in assay [3], in assay [4], in assay [5] and in assay [6] was inactive. Besides, the outcome in assay [9] and in assay [8] was inactive.

Turning to `NC=O`, the call in assay [1], in assay [2], in [3], in [4], in [5] and in [6] was inactive. Further, the molecule was called inactive in [7] and in [8].

For `CCCCC(CC)CO` (stereo not given), the molecule was called inactive in assay [1], in [2], in assay [3], in [4], in assay [5] and in assay [6]. Also, the call in assay [9] and in assay [8] was inactive.

On to `CC(=O)CC(c1ccccc1)c1c(O)c2ccccc2oc1=O` (stereo not given), for which the result in assay [1], in [2], in [3], in [4], in [5] and in [6] was inactive. The call in [7] and in assay [8] was inactive.

Take `CCCCCCC(C=O)=Cc1ccccc1`: the molecule was called inactive in [1], in assay [2], in assay [3], in assay [4], in [5] and in assay [6]. The outcome in assay [7] and in [8] was inactive.

As for `CCCCCCCCCC[N+](C)(C)[O-]`, the result in [1], in assay [3], in assay [4], in [5], in assay [6] and in assay [9] was inactive. Further, the molecule was called inactive in assay [8]. Moreover, in [2], the AC50 was 169 µM (active).

For the molecule `NC1CCCCC1`, the molecule was classed as inactive in [1], in assay [2], in [3], in [4], in assay [5] and in assay [6]. For the same molecule, in [8], the molecule was classed as inactive.

In the case of `CC(=O)OCC(COC(C)=O)OC(C)=O`, the molecule was classed as inactive in assay [1], in assay [2], in [3], in assay [4], in assay [5] and in assay [6]. In addition, in assay [8], the molecule was classed as inactive.

`Cc1ccc(-c2cc(C(F)(F)F)nn2-c2ccc(S(N)(=O)=O)cc2)cc1`: the AC50 in assay [1] is 100 µM (active); in assay [4], 106 µM (active); in assay [5] it was 111 µM (active). Also, the molecule was classed as inactive in [2], in assay [3], in assay [6], in assay [7] and in [8].

For `CCCC[C@H]1CN(CC2CCOCC2)C(=O)OC12CCN(C1(C)CCN(C(=O)c3c(C)ncnc3C)CC1)CC2`, the molecule was called inactive in assay [1], in assay [2], in assay [3], in assay [4], in [5] and in assay [6]. Also, the outcome in assay [9] and in assay [8] was inactive.

With `C/C=C/C=C/C(=O)O`, the results for the AC50 in assay [1] and in assay [8] were 93 µM (active) and 60.7 µM (active), respectively. The result in assay [2], in [3], in assay [4], in assay [5] and in assay [6] was inactive.

For `CCCCC(CC)COC(=O)CCCCCCCC(=O)OCC(CC)CCCC` (stereo not given), the call in assay [1], in assay [2], in [3], in [4], in assay [5] and in [6] was inactive. Also, the molecule was called inactive in assay [9] and in assay [8].

`CC(C)(O)c1ccc(CNC(=O)c2cccnc2Oc2ccc(F)cc2)cc1`: the molecule was classed as inactive in [1], in assay [2], in [3], in [4], in assay [5] and in assay [6]. Also, the outcome in assay [9] and in assay [8] was inactive.

In the case of `CC(=O)O`, the AC50 in assay [1] is 92 µM (active); in assay [2] it was 100 µM (active); in [4], 66.4 µM (active). The result in [3], in [5], in [6] and in assay [8] was inactive.

Turning to `O=C1OC(c2ccc(O)cc2)(c2ccc(O)cc2)c2ccccc21`, the AC50 was 31 µM (active) in assay [1]; 97.3 µM (active) in [3]; 73.3 µM (active) in assay [4]; 40 µM (active) in [5]; 29.2 µM (active) in [9]. In addition, the call in assay [2], in assay [6] and in assay [8] was inactive.

As for `C/C=C/c1ccc(OC)cc1`, the molecule was called inactive in assay [1], in assay [2], in assay [3], in assay [4], in assay [5] and in assay [6]. Also, the result in assay [7] and in [8] was inactive.

Consider `CC1=C(C)S(=O)(=O)CCS1(=O)=O`, for which the AC50 in [1] is 82.3 µM (active); in [9] it was 73.8 µM (active). The outcome in assay [2], in assay [3], in assay [4], in assay [5], in [6] and in assay [8] was inactive.

Consider `COc1ccc(C(=O)Nc2nc3ccccc3c(NCc3ccccc3)c2C#N)cc1`, for which the AC50 in assay [1] is 47.8 µM (active); in assay [2], 1.45 µM (active); in [4], 106 µM (active); in assay [8] it was 113 µM (active). Besides, the molecule was classed as inactive in assay [3], in assay [5], in assay [6] and in [9].

As to `O=C1NC(=O)C(c2ccccc2)(c2ccccc2)N1`, the molecule was classed as inactive in assay [1], in [2], in assay [3], in assay [4], in [5] and in assay [6]. Moreover, the molecule was classed as inactive in assay [7] and in [8].

`CC(=O)OC1CC(C)OC(C)O1` (stereo not given): the call in assay [1], in assay [2], in assay [3], in assay [4], in assay [5] and in [6] was inactive. In addition, the result in [7] and in [8] was inactive.

With `CCN(CC)CCOc1ccc(C(=C(Cl)c2ccccc2)c2ccccc2)cc1`, the AC50 was 5.35 µM (active) in [1], 61.2 µM (active) in [3], 10.5 µM (active) in assay [4] and 77.9 µM (active) in assay [7]. For the same molecule, the result in assay [2], in [5], in [6] and in assay [8] was inactive.

`CC(COCC(C)OC(=O)c1ccccc1)OC(=O)c1ccccc1` (stereo not given): the call in assay [1], in assay [2], in assay [3], in assay [4], in [5] and in assay [6] was inactive. Besides, the outcome in [8] was inactive.

For `CSc1ccc(Oc2ccc(S(N)(=O)=O)cc2CN(C)C)cc1C`, the result in assay [1], in assay [2], in assay [3], in assay [5], in assay [6] and in [8] was inactive. In addition, the AC50 in [4] is 92.5 µM (active).
